What follows are compounds tested against Activated CDC42 kinase 1 (Homo sapiens) (UniProt Q07912). Details: at 0.1 µM.
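Note: values are mean inhibition of TNK2, from the GSK PKIS screening dataset.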

Activated CDC42 kinase 1 (Homo sapiens), sequence (Q07912 whole entry, looked up): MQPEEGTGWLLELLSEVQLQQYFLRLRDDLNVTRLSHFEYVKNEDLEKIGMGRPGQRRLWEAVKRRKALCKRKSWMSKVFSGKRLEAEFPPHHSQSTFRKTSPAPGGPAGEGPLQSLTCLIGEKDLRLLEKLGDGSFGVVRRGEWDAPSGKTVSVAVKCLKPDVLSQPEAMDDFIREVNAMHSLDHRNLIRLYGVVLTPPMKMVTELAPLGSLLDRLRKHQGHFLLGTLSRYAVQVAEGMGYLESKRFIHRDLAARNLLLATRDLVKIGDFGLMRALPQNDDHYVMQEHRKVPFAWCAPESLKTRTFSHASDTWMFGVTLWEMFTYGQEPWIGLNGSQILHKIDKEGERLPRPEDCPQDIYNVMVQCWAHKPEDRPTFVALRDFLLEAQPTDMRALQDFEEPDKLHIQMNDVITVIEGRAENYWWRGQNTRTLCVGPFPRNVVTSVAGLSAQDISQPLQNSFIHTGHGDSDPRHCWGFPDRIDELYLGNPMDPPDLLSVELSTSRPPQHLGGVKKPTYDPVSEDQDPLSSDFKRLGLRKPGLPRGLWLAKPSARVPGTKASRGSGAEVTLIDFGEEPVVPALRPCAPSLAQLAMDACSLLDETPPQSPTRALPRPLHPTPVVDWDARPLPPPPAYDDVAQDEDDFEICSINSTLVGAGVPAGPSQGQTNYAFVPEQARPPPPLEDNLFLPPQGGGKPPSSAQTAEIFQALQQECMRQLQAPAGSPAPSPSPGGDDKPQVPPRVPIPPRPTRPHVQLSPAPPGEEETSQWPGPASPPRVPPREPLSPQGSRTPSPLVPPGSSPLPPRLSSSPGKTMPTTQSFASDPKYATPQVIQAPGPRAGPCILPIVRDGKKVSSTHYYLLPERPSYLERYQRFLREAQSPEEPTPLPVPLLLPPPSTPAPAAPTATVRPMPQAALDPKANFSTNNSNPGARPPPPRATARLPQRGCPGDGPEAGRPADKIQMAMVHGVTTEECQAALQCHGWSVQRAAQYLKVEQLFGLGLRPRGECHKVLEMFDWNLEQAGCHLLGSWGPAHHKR

| SMILES | inhibition [%] |
| --- | --- |
| CC(C)=Cc1cccc2c1/C(=N/Nc1ccc(S(N)(=O)=O)cc1)C(=O)N2 | 0.01 |
| COC(=O)Nc1nc2cc(Oc3cccc(NC(=O)Nc4cc(C(F)(F)F)ccc4F)c3)ccc2[nH]1 | -0.5 |
| Nc1ncnc2occ(-c3ccc(NC(=O)Nc4cc(C(F)(F)F)cc(C(F)(F)F)c4)cc3)c12 | 1.04 |
| CCn1c(-c2nonc2N)nc2cncc(C(=O)N3CCNCC3)c21 | 1.51 |
| NC(=O)c1ccc(-c2nc(-c3ccccn3)c(-c3ccc4c(c3)OCO4)[nH]2)cc1 | 0.29 |
| CCn1c(-c2nonc2N)nc2c(C#CC(C)(C)O)nc(CN3CCCC3)cc21 | -0.98 |
| NCc1ccc(-c2nc(-c3ccc(Cl)c(O)c3)c(-c3ccncc3)[nH]2)cc1 | -0.36 |
| N#Cc1c(NC(=O)c2cccc3ccccc23)sc2c1CCCC2 | 0.12 |
| Cc1cc(O)cc(C)c1/C=C/c1cncc(-c2nn[nH]n2)c1 | 1.68 |
| Cc1cccc(-c2n[nH]cc2-c2ccc3ncccc3n2)n1 | -0.11 |
| O=C1NC(=O)C(N2CCc3ccccc32)=C1c1ccc(Cl)cc1 | 3.17 |
| CCn1c(-c2nonc2N)nc2ccncc21 | -0.95 |
| Cc1nnc(-c2ccc(C)c(-c3ccc(C(=O)Nc4cccc(C#N)c4)cc3)c2)o1 | 0.82 |
| COc1ccc(-c2nn3ncccc3c2-c2ccnc(Nc3ccc(Cl)c(C(F)(F)F)c3)n2)cc1 | 0.86 |
| CS(=O)(=O)CCNCc1ccc(-c2ccc3ncnc(Nc4ccc(OCc5ccccc5)c(Cl)c4)c3c2)o1 | -0.1 |
| O=C1NC(=O)C(c2ccc(Cl)cc2)=C1Nc1ccc(Cl)c(C(=O)O)c1 | -0.36 |
